Test results published in PubChem BioAssay AID588674 (Broad Institute, 2011).
“And” between values parts separate entries of the source, which are not always exact repeats. Identical values can stand only once. Out of some 360,000 compounds screened, about 1,800 (0.5%) were called active.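 The calls were made as follows: active = mean inhibition of at least 75% with every replicate also reaching 75%; inconclusive = mean inhibition at least 75% but some replicate below; inactive = mean inhibition below 75%.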 The sample as a whole holds a higher share of actives than the screen did.

test: reduction of Shn3 3'UTR firefly luciferase signal, primary screen, Schnurri-3 inhibitor project, cell-based, Clone20 osteoblasts, set 2 (AID 588674); settings: Clone20 osteoblast Shn3 3'UTR firefly luciferase, 24 h; at 12.5 µM; hits give high values;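 also: 0% = median of neutral control wells and 100% = pilot-screen positive control compound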

| Compound | inhibition |
| --- | --- |
| NC(=O)CSc1nnc(NC(=O)c2ccc(Br)o2)s1 | -19.4% (inactive) |
| CCOc1ccc(-n2c(SCC(=O)Nc3cc(C(=O)O)ccc3Cl)nc3ccccc3c2=O)cc1 | -1.51% (inactive) |
| COc1ccc(C(=O)OCc2cc(=O)n3ccsc3n2)cc1F | -7.31% (inactive) |
| CC(C)(C)c1ccc(/C=C2\Oc3c(ccc(O)c3CN3CCN(CCO)CC3)C2=O)cc1 | 7.57% (inactive) |
| Cn1c(SCC(=O)N2CCOCC2)nnc1-c1ccc2ncccc2c1 | -2.77% (inactive) |
| COc1ccccc1NC(=O)COC(=O)Cc1ccc(S(=O)(=O)N2CCCCC2)s1 | -14.6% (inactive) |
| O=C(OC12CC3CC(CC(C3)C1)C2)c1ccc(NCc2cc(O)ccc2O)cc1 | 98.1% (active) |
| COc1ccc(Cc2nnc(SC)[nH]c2=O)cc1 | -14% (inactive) |
| CN(CC(=O)Nc1cccc(F)c1)C(=O)C1=COCCO1 | -7.61% (inactive) |
| COc1cccc2sc(N(CCCN(C)C)C(=O)CCS(=O)(=O)c3ccccc3)nc12 | 97.2% (active) |
| Fc1cccc2ncnc(OCc3ccccc3)c12 | 18% (inactive) |
| COC(=O)c1sc(C(F)(F)F)c(-c2ccccc2)c1S(=O)(=O)N(C)C | 10.9% (inactive) |
| O=C(Nc1cc2c3c(c1)C1CCCC1CN3CC1CCCC21)c1ccc([N+](=O)[O-])cc1 (configuration not stated) | 88.9% (active) |
| COc1ccc(CCNC(=O)CN(C)S(=O)(=O)c2ccc3nc(C)sc3c2)cc1OC | -10.6% (inactive) |
| N#C/C(C(=S)Nc1ccccc1)=C1/NN=C(N2CCOCC2)N1c1ccccc1 | 2.09% (inactive) |
| CCOc1ccc(NC(=S)N2CCCCCC2)cc1 | -24.3% (inactive) |
| Cc1ccc2nc(-c3ccc(Br)cc3)cn2c1 | 23.5% (inactive) |
| O=C(Oc1ccccc1)Oc1ccc2c(c1)oc(=O)c1ccccc12 | -6.2% (inactive) and -3.28% (inactive) |
| CCCCC(=O)NC(c1ccc(OC)c(OC)c1)c1ccc2cccnc2c1O (configuration not stated) | 87.9% (active) |

| Compound | inhibition |
| --- | --- |
| CC1COC2C(O1)N(S(C)(=O)=O)CCN2S(C)(=O)=O (configuration not stated) | 1.27% (inactive) |
| CC(OC(=O)c1cccnc1Cl)C(=O)NC1CCCCC1 (configuration not stated) | -10.8% (inactive) |
| CC(C)c1ccc(Cc2nnc(NCCCO)[nH]c2=O)cc1 | 7.96% (inactive) |
| CCOC(=O)c1c(C)[nH]c(C(=O)OCC(=O)c2ccc(OC)cc2OC)c1C | -19.1% (inactive) |
| CCn1c(NCCc2ccc(OC)c(OC)c2)nc2c1c(=O)n(C)c(=O)n2C | 63.1% (inactive) |
| O=S1(=O)CC(N2CCN(c3ccccn3)CC2)CN1Cc1ccc(F)cc1 (configuration not stated) | 11.2% (inactive) |
| COc1ccc(C(=O)NC2CCCc3c2cnn3-c2cccc(C)c2C)c(OC)n1 (configuration not stated) | 84.1% (inactive) |
| Cc1cc(=O)oc2cc(OC(C)C(=O)Nc3ccc(N4CCOCC4)cc3)ccc12 (configuration not stated) | 10% (inactive) |
| COc1ccc(CNc2ncnc3ccccc23)cc1 | 86.1% (active) |
| Cc1cc(=O)[nH]c(N/N=C/c2c(C)nn(-c3ccccc3Cl)c2Cl)n1 | 14.6% (inactive) |
| O=C(c1ccccc1)N1CCN(c2ccc([N+](=O)[O-])c(NCc3ccco3)c2)CC1 | 27.6% (inactive) |
| CCOC(=O)c1c(C)[nH]c2c1-c1ccccc1C(=O)C2=O | 95.4% (active) |
| C=CCn1c(COc2cccc3cccnc23)nnc1SCC(=O)OC | 0.069% (inactive) |
| Cc1c(Cl)c([N+](=O)[O-])nn1Cc1ccc(C(=O)N/N=C\c2cc(Cl)ccc2O)o1 | 92.8% (active) |
| Cc1noc(C)c1COC(=O)Cn1c(C)nc2ccccc21 | 6.2% (inactive) |
| O=C(O)CSc1nccn1-c1cccc(Cl)c1 | -5.11% (inactive) |
| COc1ccc(CC(N)c2csc(NC(=O)NC(c3ccccc3)c3ccccc3)n2)cc1 (configuration not stated) | 80.7% (inactive) |
| NC1=CC(=O)C(=O)c2cccnc21 | 96.6% (active) |
| Cc1ccc(C(=O)CN2C(=O)NC3(CCOc4ccccc43)C2=O)s1 (configuration not stated) | -11.6% (inactive) |

| Compound | inhibition |
| --- | --- |
| OCCCNc1nccc(-c2cc(Nc3cccc(Cl)c3)ncn2)n1 | 96.3% (active) |
| CC1CCC(N2CC(=O)N(Cc3ccc4c(c3)OCO4)C(c3ccc(F)cc3)C2=O)CC1 (configuration not stated) | 7.77% (inactive) |
| O=c1[nH]c2cccnc2n(CCNc2ncc(C(F)(F)F)cc2Cl)c1=O | 2.77% (inactive) |
| CC(=O)c1ccccc1NC(=O)CC1(CC(=O)O)CCCCC1 | -24.1% (inactive) |
| CCc1ccc(NC2Nc3cc(C)nn3S2)cc1 (configuration not stated) | -59% (inactive) |
| O=C(NC1=NCCS1)c1ccc(Cl)s1 | -84.7% (inactive) |
| Cn1cc(CN2CCCC(CO)C2)c(-c2ccc(Oc3ccccc3)cc2)n1 (configuration not stated) | 6.06% (inactive) |
| Cn1c(=O)c2c(nc(NCCNC(=O)c3ccco3)n2Cc2ccccc2F)n(C)c1=O | 12.8% (inactive) |
| CCOC(=O)C1=CC[C@@H](c2ccncc2)N(S(=O)(=O)c2ccc(C)cc2)C1 | 4.63% (inactive) |
| C=C(C)C(=O)O[C@H]1C/C(C)=C\C(=O)/C=C(\C)[C@H](O)[C@@H]2OC(=O)C(=C)[C@@H]21 | 87.7% (active) |
| COC(=O)C1CCN(C(=O)NC2CC(=O)N(c3ccc4c(c3)OCCO4)C2)CC1 (configuration not stated) | -6.55% (inactive) |
| COc1ccccc1N1CCN(/N=C\C(Br)=C\c2ccccc2)CC1 | 39.8% (inactive) |
| O=C(NCc1ccc(F)cc1)c1cc(C2CCCCN2C(=O)c2cccs2)on1 (configuration not stated) | 4.41% (inactive) |
| CCOC(=O)C(=Cc1ccccc1)C(=O)c1ccccc1 | 40.1% (inactive) |
| Cc1cc(C)nc(S/C=C/C(=O)c2ccccc2)n1 | 95.6% (active) |
| CCOC(=O)c1c(C)[nH]c(C)c1S(=O)(=O)NCCCc1ccco1 | 6.75% (inactive) |
| Cc1ccc(C)c(N2CCN(C(=O)CCCn3c(=O)c4cccn4c4cccnc43)CC2)c1 | 8.64% (inactive) |
| Cc1cc(C)nc(N/N=C/c2c(CO)cnc(C)c2O)n1 | 39% (inactive) |
| COc1ccc2c(c1OC)C(=O)OC2Nc1nc(-c2ccccc2)cs1 (configuration not stated) | 89.4% (active) |
